Test results taken from PubChem BioAssay (NCI).
Compounds without any hit were thinned out: in the full panel of roughly 83,000, 20% have a hit.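 Activity criterion: percent growth below 10, measured after cells in 96-well plates were exposed to a single compound concentration for 48 hours.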 A number with no mark means an inactive call. Activity calls are given as the source filed them.

Key:
Assay in all cases: NCI-60 one-dose screen, 48 h (100 = growth as untreated, 0 = no growth, -100 = all killed)
Details in all cases: 10 µM unless noted
NCI-H23 lung = test system: NCI-H23 lung
NCI-H226 lung = test system: NCI-H226 lung
NCI-H322M lung = test system: NCI-H322M lung
HOP-62 NSCLC = test system: HOP-62 NSCLC
NCI-H460 lung = test system: NCI-H460 lung
HOP-92 NSCLC = test system: HOP-92 NSCLC
NCI-H522 lung = test system: NCI-H522 lung
A549/ATCC NSCLC = test system: A549/ATCC NSCLC
786-0 renal = test system: 786-0 renal
COLO 205 colon = test system: COLO 205 colon
DU-145 prostate = test system: DU-145 prostate
K-562 leukemia = test system: K-562 leukemia
MALME-3M melanoma = test system: MALME-3M melanoma
MDA-MB-231 breast = test system: MDA-MB-231 breast
RXF 393 renal = test system: RXF 393 renal
SF-268 CNS = test system: SF-268 CNS
SF-295 CNS = test system: SF-295 CNS
SF-539 CNS = test system: SF-539 CNS
UACC-257 melanoma = test system: UACC-257 melanoma
M14 melanoma = test system: M14 melanoma

Compound	growth (NCI-H23 lung)	growth (NCI-H226 lung)	growth (NCI-H322M lung)	growth (HOP-62 NSCLC)	growth (NCI-H460 lung)	growth (HOP-92 NSCLC)	growth (NCI-H522 lung)	growth (A549/ATCC NSCLC)	growth (786-0 renal)	growth (COLO 205 colon)	growth (DU-145 prostate)	growth (K-562 leukemia)	growth (MALME-3M melanoma)	growth (MDA-MB-231 breast)	growth (RXF 393 renal)	growth (SF-268 CNS)	growth (SF-295 CNS)	growth (SF-539 CNS)	growth (UACC-257 melanoma)	growth (M14 melanoma)
O=S(=O)(NCCNc1nccc(-c2c(-c3cccc(F)c3)nc3sccn23)n1)c1ccc(Cl)cc1	74.9%	49.3%	65.5%	82.6%	30.1%	76.6%	68.2%	32.1%	51.3%	40%	54.2%	41.3%	82.6%	91.1%	69%	52.9%	63.7%	82.5%	88.7%	56.6%
O=C(c1ccccc1)N1N=C(c2ccc(-n3ccc(C(F)(F)F)n3)c(F)c2)CC1c1ccc[nH]1 (configuration not stated)	104%	108%	98.7%	122%	102%	141%	89.9%	99.9%	97.1%	116%	111%	96.5%	101%	99.5%	112%	104%	105%	109%	95.6%	107%
COc1ccc(C(=O)/C=C/c2cc3ccccc3n3nnnc23)cc1	103%	105%	103%	103%	112%	109%	94%	105%	91.4%	122%	115%	91.8%	108%	106%	106%	108%	102%	107%	114%	
O=C(N/N=C/c1cc2ccccc2n2nnnc12)Nc1ccccc1	100%	103%	105%	100%	105%	105%	93.6%	97.7%	91.5%	108%	103%	95.1%	106%	105%	103%	101%	104%	106%	111%	102%
O=C(c1nc2ccccc2[nH]1)C1C(c2ccc(Br)cc2)C2CC3CCCC[C@H]3N2[C@@]12C(=O)Nc1cc(Cl)ccc12 (some centres not stated)	54.5%	51.8%	56.1%	62.4%	16.8%	52.1%	59.1%	33%	42%	21.8%	52%	25.3%	32%	41.6%	34%	42%	31.6%	56%	43.2%	
C=C1C(=O)O[C@H]2[C@H]1CC/C(COC(=O)NCCc1c[nH]c3ccc(OC)cc13)=C\CC[C@@]1(C)O[C@@H]21	73.9%	51%	87.2%	83.4%	69.4%	-8.74% (active)	-74.2% (active)	64.2%	-35.4% (active)	-47.2% (active)	10.6%	3.56% (active)	-37.2% (active)	39.1%	-81.7% (active)	60.1%	86.2%	-24.7% (active)	30.6%	
COc1ccc2[nH]c(=O)c(CN3CCN(c4nccc(-c5ccc(Cl)cc5)n4)CC3)cc2c1	91.2%	94.4%	85.4%	80.1%	76.3%	101%	77%	73.9%	85.2%	95.9%	98.9%	70.4%	92.9%	85%	90.3%	90.5%	98.4%	89.8%	82.6%	102%
Cc1cccc(NC(=O)Nc2ccc(-n3cnc4cc(-c5ccc(O)cc5)ccc43)cc2)c1	27.7%	62.6%	69.8%	39.3%	9.07% (active)	81.1%	6.16% (active)	24.9%	36.2%	69.1%	33.9%	14.2%	28.4%	47.3%	58.4%	42.3%	18.4%	29.1%	32.3%	21.4%
